# Test results from article PMC7862700, “An all-to-all approach to the identification of sequence-specific readers for epigenetic DNA modifications on cytosine”.
# Experiments:
# Experiment in all cases: DAPPL (digital affinity profiling via proximity ligation, sequencing); 10 mM Tris-HCl pH 7.5, 50 mM NaCl, 1 mM DTT, 4% glycerol, room temperature, 30 min; GST-TFs on glutathione beads, 16-mer random dsDNA library, 0.1% formaldehyde crosslink after washing; high values mean tight binding
# [1] = biological target: T1, FLI1 (Homo sapiens, UniProt Q01543 1-452); conditions: protein: recombinant; tags: N-terminal GST; dsDNA, one strand shown
# T1 sequence: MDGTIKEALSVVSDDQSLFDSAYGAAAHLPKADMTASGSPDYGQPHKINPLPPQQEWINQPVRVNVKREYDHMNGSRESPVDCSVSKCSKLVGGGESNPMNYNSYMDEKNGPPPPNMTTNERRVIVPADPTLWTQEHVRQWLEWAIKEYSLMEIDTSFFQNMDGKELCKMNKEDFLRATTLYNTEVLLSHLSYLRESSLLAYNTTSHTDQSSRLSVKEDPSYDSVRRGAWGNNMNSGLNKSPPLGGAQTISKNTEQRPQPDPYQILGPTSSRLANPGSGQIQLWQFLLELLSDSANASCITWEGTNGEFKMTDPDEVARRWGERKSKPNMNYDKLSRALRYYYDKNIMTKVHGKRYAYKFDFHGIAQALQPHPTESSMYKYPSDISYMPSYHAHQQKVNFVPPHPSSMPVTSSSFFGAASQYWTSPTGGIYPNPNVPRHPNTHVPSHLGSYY
# How it was run: (§1)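 Yeast served to express human transcription factors as GST fusions, which were then captured on glutathione beads and labelled with DNA barcodes. Pooled with a tag-only sample, they were incubated with 200 nmole of a 16-mer random double-stranded DNA library for 30 min at room temperature in Tris/NaCl/DTT/glycerol buffer, washed, crosslinked with 0.1% formaldehyde, ligated by proximity, amplified by PCR and sequenced. Dividing each hexamer's read frequency for a factor by its frequency for the tag-only sample gives the binding signal.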
# [2] = biological target: T2, ELK1 (Homo sapiens, UniProt P19419 1-428); conditions: protein: recombinant; tags: N-terminal GST; dsDNA, one strand shown
# T2 sequence: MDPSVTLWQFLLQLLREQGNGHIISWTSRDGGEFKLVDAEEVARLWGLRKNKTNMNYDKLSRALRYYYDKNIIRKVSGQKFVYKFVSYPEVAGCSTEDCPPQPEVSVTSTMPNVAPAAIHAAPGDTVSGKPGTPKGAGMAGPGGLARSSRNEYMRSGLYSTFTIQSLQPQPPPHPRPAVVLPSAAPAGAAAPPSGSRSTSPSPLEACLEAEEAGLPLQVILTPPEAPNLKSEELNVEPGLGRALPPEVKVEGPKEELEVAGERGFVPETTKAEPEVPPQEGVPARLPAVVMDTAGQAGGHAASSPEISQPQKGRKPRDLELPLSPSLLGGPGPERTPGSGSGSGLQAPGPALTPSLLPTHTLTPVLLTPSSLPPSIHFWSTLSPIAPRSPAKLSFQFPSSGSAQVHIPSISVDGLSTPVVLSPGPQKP
# How it was run: as §1
# [3] = biological target: T3, GABPA (Homo sapiens, UniProt Q06546 1-454); conditions: protein: recombinant; tags: N-terminal GST; dsDNA, one strand shown
# T3 sequence: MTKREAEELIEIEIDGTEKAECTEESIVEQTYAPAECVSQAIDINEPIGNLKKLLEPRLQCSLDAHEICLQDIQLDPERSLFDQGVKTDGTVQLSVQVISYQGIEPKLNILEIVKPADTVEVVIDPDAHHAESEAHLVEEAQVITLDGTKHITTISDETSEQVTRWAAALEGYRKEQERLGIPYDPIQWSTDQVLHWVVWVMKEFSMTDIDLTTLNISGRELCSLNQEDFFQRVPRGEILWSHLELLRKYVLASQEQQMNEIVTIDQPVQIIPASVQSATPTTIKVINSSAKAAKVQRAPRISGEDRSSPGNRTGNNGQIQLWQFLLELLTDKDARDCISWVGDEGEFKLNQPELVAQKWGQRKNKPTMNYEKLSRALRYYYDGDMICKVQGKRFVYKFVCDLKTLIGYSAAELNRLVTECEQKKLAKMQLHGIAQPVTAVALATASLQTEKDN
# How it was run: as §1
# [4] = biological target: T4, ERG (Homo sapiens, UniProt P11308 1-479); conditions: protein: recombinant; tags: N-terminal GST; dsDNA, one strand shown
# T4 sequence: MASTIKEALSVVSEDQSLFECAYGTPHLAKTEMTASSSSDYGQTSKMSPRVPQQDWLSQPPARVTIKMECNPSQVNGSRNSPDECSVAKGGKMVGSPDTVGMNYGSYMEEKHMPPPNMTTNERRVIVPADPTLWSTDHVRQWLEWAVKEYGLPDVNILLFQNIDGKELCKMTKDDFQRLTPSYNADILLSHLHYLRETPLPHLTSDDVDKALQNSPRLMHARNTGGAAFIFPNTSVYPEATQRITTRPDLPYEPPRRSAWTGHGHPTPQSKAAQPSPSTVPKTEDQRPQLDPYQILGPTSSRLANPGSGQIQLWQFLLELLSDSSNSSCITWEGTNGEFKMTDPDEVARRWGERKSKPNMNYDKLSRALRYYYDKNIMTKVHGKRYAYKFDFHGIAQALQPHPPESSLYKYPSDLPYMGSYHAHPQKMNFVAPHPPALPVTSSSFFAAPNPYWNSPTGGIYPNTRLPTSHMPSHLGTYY
# How it was run: as §1
# [5] = biological target: ELF1 (Homo sapiens, UniProt P32519 1-619); conditions: protein: recombinant; tags: N-terminal GST; dsDNA, one strand shown
# How it was run: as §1
# [6] = biological target: T5, EHF (Homo sapiens, UniProt Q9NZC4 1-300); conditions: protein: recombinant; tags: N-terminal GST; dsDNA, one strand shown
# T5 sequence: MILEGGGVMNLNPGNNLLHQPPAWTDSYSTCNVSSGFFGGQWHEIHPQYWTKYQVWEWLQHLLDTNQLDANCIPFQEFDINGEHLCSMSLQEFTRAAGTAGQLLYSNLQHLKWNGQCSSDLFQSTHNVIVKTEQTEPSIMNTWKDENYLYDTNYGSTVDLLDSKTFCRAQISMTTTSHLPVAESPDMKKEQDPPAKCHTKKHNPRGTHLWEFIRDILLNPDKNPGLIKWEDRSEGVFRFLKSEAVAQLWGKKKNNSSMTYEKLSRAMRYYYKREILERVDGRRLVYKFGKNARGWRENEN
# How it was run: as §1
# [7] = biological target: SPI1 (Homo sapiens, UniProt P17947 1-270); conditions: protein: recombinant; tags: N-terminal GST; dsDNA, one strand shown
# How it was run: as §1
# [8] = biological target: SPIB (Homo sapiens, UniProt Q01892 1-262); conditions: protein: recombinant; tags: N-terminal GST; dsDNA, one strand shown
# How it was run: as §1
# [9] = biological target: T6, ELK3 (Homo sapiens, UniProt P41970 1-407); conditions: protein: recombinant; tags: N-terminal GST; dsDNA, one strand shown
# T6 sequence: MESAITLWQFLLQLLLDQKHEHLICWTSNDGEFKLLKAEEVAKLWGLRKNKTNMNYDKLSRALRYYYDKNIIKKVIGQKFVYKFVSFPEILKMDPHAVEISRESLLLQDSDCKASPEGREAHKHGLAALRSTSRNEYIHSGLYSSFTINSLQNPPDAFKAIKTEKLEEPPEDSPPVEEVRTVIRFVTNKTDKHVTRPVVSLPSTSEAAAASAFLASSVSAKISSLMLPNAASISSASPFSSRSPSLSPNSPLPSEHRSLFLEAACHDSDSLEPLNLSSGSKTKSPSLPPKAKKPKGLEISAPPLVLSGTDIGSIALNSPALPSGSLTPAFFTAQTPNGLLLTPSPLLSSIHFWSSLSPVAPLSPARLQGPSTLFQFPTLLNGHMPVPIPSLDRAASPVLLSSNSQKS
# How it was run: as §1
# [10] = biological target: T7, FEV (Homo sapiens, UniProt Q99581 1-238); conditions: protein: recombinant; tags: N-terminal GST; dsDNA, one strand shown
# T7 sequence: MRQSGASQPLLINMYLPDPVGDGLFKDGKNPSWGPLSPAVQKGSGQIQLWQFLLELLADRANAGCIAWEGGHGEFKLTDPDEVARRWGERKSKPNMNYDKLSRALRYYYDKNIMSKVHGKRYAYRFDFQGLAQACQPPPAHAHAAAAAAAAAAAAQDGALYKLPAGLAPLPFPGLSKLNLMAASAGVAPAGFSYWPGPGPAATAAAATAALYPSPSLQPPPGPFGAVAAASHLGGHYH
# How it was run: as §1
# [11] = biological target: ETV5 (Homo sapiens, UniProt P41161 1-510); conditions: protein: recombinant; tags: N-terminal GST; dsDNA, one strand shown
# How it was run: as §1
# [12] = biological target: HSF1 (Homo sapiens, UniProt Q00613 1-529); conditions: protein: recombinant; tags: N-terminal GST; chain copies: 3; dsDNA, one strand shown
# How it was run: as §1
# [13] = biological target: T8, SPIC (Homo sapiens, UniProt Q8N5J4 1-248); conditions: protein: recombinant; tags: N-terminal GST; dsDNA, one strand shown
# T8 sequence: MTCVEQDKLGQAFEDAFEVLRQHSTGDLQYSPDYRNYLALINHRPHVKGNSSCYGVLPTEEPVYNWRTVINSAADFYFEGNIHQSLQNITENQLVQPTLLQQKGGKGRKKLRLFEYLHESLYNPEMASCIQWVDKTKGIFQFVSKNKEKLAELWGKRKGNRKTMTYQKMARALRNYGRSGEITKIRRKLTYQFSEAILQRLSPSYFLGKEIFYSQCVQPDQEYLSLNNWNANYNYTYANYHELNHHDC
# How it was run: as §1
# [14] = biological target: ELF4 (Homo sapiens, UniProt Q99607 1-663); conditions: protein: recombinant; tags: N-terminal GST; dsDNA, one strand shown
# How it was run: as §1
# [15] = biological target: T9, ELK4 (Homo sapiens, UniProt P28324-2 1-405); conditions: protein: recombinant; tags: N-terminal GST; dsDNA, one strand shown
# T9 sequence: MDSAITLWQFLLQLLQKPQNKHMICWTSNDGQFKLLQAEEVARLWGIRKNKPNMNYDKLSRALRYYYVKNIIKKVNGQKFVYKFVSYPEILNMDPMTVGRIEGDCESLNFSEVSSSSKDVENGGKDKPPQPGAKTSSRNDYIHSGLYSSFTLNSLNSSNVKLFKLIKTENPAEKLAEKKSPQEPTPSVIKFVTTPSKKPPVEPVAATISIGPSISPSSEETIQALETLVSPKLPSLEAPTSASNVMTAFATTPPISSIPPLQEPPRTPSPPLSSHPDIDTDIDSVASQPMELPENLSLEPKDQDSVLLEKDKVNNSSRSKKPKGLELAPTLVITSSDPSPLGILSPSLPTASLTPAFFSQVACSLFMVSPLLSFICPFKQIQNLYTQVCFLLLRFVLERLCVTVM
# How it was run: as §1
# [16] = biological target: T10, ETV2 (Homo sapiens, UniProt O00321 1-342); conditions: protein: recombinant; tags: N-terminal GST; dsDNA, one strand shown
# T10 sequence: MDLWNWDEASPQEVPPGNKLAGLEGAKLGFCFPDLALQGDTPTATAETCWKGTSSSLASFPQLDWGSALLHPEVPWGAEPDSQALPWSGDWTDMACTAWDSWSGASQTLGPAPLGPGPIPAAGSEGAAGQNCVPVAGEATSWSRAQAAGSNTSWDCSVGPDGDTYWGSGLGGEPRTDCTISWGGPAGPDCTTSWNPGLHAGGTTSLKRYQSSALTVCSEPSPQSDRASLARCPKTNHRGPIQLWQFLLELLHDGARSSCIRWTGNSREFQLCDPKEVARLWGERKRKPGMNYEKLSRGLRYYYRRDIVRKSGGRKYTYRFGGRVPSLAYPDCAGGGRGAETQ
# How it was run: as §1
# [17] = biological target: T11, ELF3 (Homo sapiens, UniProt P78545 1-371); conditions: protein: recombinant; tags: N-terminal GST; dsDNA, one strand shown
# T11 sequence: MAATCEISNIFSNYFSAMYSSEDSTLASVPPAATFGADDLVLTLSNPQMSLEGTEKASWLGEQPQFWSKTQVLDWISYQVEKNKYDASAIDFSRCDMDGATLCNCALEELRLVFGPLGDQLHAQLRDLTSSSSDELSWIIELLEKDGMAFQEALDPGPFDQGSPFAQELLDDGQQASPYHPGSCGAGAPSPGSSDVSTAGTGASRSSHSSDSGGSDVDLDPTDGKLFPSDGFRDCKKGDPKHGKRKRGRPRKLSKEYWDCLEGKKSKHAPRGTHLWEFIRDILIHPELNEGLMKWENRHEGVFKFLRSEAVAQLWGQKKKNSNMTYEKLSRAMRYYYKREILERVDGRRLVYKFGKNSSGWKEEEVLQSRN
# How it was run: as §1
# [18] = biological target: CRX (Homo sapiens, UniProt O43186 1-299); conditions: protein: recombinant; tags: N-terminal GST; dsDNA, one strand shown
# How it was run: as §1
# [19] = biological target: ETV1 (Homo sapiens, UniProt P50549 1-477); conditions: protein: recombinant; tags: N-terminal GST; dsDNA, one strand shown
# How it was run: as §1
# Chain of CRX (O43186 whole entry): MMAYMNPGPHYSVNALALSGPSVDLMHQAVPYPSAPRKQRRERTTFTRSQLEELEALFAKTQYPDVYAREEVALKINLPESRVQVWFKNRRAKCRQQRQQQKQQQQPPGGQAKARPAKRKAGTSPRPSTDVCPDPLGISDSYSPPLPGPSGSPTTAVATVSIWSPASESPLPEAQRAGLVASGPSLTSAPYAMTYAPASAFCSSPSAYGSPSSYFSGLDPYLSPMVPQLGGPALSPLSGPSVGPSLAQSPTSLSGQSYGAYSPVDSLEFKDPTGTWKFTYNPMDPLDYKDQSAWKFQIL
# Chain of ELF1 (P32519 whole entry): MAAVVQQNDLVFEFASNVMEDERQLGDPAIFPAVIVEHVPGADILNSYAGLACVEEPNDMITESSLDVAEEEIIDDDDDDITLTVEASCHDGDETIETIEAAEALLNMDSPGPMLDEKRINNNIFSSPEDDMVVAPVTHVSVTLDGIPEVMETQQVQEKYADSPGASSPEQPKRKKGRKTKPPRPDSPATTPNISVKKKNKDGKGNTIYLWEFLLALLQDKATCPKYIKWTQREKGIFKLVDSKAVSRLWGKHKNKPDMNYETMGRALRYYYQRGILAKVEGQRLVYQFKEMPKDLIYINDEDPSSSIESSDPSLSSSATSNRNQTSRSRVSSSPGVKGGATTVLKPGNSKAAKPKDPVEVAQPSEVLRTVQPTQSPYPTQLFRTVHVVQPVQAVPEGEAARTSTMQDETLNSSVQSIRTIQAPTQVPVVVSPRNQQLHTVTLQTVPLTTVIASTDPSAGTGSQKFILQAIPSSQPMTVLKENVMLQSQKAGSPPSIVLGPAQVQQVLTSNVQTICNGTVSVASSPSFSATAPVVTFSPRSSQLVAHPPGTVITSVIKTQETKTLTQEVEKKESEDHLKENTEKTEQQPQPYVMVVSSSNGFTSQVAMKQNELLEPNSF
# Chain of ETV1 (P50549 whole entry): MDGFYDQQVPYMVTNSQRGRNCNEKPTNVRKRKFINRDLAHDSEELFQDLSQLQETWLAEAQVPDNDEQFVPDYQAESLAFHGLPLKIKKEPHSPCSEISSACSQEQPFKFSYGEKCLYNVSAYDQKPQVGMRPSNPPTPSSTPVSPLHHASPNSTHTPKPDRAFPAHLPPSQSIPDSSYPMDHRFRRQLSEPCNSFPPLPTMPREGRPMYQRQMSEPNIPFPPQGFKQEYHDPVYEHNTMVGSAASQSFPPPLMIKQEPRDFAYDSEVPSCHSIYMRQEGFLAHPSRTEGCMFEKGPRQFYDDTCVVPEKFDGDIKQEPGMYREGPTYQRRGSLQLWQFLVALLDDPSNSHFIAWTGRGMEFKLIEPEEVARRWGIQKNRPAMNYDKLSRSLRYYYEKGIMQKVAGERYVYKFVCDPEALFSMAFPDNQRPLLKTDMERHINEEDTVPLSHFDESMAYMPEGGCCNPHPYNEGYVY
# Chain of SPIB (Q01892 whole entry): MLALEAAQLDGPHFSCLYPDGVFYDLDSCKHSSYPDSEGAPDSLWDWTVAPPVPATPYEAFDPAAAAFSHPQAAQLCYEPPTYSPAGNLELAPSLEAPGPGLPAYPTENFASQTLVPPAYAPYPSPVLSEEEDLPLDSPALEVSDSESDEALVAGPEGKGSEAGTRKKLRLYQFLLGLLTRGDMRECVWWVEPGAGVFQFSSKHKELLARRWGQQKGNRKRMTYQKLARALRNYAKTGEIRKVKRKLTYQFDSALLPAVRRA
# Chain of ETV5 (P41161 whole entry): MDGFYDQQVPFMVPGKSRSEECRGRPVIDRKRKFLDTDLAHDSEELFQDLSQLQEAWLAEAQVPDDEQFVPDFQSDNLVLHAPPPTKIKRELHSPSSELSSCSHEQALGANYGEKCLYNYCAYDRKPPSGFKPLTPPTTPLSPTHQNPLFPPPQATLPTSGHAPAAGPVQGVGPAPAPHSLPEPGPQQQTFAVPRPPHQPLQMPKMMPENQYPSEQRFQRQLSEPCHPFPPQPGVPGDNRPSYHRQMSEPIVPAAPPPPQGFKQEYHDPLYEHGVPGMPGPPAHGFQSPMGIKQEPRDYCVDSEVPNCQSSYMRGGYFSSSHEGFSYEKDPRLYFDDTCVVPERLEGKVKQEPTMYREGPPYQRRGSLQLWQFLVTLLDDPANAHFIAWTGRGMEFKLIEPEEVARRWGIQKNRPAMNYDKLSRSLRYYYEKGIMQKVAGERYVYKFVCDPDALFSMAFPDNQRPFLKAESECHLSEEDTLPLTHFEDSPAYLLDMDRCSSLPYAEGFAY
# Chain of ELF4 (Q99607 whole entry): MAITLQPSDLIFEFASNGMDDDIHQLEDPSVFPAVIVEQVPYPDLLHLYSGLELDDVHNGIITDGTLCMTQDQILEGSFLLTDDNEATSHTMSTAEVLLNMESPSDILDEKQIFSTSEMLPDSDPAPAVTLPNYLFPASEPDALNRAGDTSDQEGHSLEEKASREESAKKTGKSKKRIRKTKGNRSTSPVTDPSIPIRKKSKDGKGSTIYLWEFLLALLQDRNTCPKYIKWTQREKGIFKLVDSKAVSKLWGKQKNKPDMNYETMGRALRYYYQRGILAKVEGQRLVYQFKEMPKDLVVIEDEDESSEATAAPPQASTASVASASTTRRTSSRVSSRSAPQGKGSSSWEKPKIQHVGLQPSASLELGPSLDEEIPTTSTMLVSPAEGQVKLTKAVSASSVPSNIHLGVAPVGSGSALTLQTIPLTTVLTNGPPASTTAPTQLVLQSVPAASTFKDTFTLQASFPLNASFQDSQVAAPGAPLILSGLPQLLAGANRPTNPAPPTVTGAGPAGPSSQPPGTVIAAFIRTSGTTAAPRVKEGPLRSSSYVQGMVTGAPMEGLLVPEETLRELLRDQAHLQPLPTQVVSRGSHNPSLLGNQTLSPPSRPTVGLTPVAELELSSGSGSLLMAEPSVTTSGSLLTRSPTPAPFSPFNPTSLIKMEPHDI
# Chain of HSF1 (Q00613 whole entry): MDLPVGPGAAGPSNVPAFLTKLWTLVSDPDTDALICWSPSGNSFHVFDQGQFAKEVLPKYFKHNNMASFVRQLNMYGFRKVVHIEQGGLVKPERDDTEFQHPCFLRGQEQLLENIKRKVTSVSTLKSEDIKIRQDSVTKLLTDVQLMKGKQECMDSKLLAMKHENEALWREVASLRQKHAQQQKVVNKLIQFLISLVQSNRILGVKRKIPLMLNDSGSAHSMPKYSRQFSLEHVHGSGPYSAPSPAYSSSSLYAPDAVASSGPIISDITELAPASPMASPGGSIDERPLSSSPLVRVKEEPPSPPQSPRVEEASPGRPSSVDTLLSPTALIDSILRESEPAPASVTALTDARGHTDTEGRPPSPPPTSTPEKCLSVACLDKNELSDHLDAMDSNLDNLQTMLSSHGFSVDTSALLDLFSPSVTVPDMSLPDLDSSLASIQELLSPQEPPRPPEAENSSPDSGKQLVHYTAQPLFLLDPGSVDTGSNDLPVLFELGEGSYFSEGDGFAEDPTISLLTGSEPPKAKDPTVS
sequence,measurement,setting,value
TTACAA,binding signal,[1],"1.15 fold enrichment (6-mer frequency, TF over GST control)"
same,binding signal,[2],"1.17 fold enrichment (6-mer frequency, TF over GST control)"
same,binding signal,[3],"1.16 fold enrichment (6-mer frequency, TF over GST control)"
same,binding signal,[4],"1.16 fold enrichment (6-mer frequency, TF over GST control)"
same,binding signal,[5],"1.15 fold enrichment (6-mer frequency, TF over GST control)"
same,binding signal,[6],"1.17 fold enrichment (6-mer frequency, TF over GST control)"
same,binding signal,[7],"1.15 fold enrichment (6-mer frequency, TF over GST control)"
same,binding signal,[8],"1.07 fold enrichment (6-mer frequency, TF over GST control)"
same,binding signal,[9],"1.13 fold enrichment (6-mer frequency, TF over GST control)"
same,binding signal,[10],"1.12 fold enrichment (6-mer frequency, TF over GST control)"
same,binding signal,[11],"1.1 fold enrichment (6-mer frequency, TF over GST control)"
same,binding signal,[12],"1.31 fold enrichment (6-mer frequency, TF over GST control)"
same,binding signal,[13],"1.12 fold enrichment (6-mer frequency, TF over GST control)"
same,binding signal,[14],"1.12 fold enrichment (6-mer frequency, TF over GST control)"
same,binding signal,[15],"1.24 fold enrichment (6-mer frequency, TF over GST control)"
same,binding signal,[16],"1.09 fold enrichment (6-mer frequency, TF over GST control)"
same,binding signal,[17],"1.22 fold enrichment (6-mer frequency, TF over GST control)"
same,binding signal,[18],"1.77 fold enrichment (6-mer frequency, TF over GST control)"
same,binding signal,[19],"1.18 fold enrichment (6-mer frequency, TF over GST control)"
